# Source: PubChem
# Compounds with a hit are over-represented: about 1.3% of the library has one in this group of screens.
# PKA-R1A act: activators of PKA-R1A holoenzyme, primary screen, biochemical, fluorescence polarization, Cy5-IP20, bovine R1A, mouse PKAc; 340,000 compounds, 0.083% hits; PKA-R1A dissociation; scaled: DMSO 0%, 113 µM cGMP 100%; activation, % at 11.4 µM; cAMP-dependent protein kinase type I-alpha regulatory subunit (Bos taurus) + …;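 active = percent activation above the mean of all tested compounds plus 3 SD, cut at about 19% in these data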;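 also: higher means more PKAc released from R1A so a rise in polarization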
# PKA-R2B act: activators of PKA-R2B holoenzyme, primary screen, biochemical, fluorescence polarization, Cy5-IP20, human. cAMP-dependent protein kinase catalytic subunit beta (Homo sapiens) + cAMP-dependent …. PKA-R2B holoenzyme dissociation; R2B truncated from residue 108, S112A mutant; 0% DMSO only, 100% 113 µM cGMP. activation, % at 11.4 µM. 340,000 compounds, 0.079% hits;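 active = activation above a cutoff set at the mean over all compounds plus 3 SD, cut at about 18% in these data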;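 also: higher means more holoenzyme dissociation and a rise in polarization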
# Neddylation inh: inhibitors of cullin neddylation, primary screen, biochemical, TR-FRET, uHTS, NAE and Ubc12. NEDD8-conjugating enzyme Ubc12 (Homo sapiens) + NEDD8-activating enzyme E1 regulatory …. inhibition, % at 25 µM. 360,000 compounds, 0.58% hits. AID 651699, 2012; in the data active = inhibition above about 36%
# Target sequence (P61081 whole entry, looked up): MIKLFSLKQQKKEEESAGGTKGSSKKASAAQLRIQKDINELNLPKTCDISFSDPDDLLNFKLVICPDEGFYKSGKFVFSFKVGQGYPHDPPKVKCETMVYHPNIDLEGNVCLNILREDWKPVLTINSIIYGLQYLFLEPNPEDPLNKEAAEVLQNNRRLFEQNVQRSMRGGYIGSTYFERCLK
# Target sequence (Q13564 whole entry, looked up): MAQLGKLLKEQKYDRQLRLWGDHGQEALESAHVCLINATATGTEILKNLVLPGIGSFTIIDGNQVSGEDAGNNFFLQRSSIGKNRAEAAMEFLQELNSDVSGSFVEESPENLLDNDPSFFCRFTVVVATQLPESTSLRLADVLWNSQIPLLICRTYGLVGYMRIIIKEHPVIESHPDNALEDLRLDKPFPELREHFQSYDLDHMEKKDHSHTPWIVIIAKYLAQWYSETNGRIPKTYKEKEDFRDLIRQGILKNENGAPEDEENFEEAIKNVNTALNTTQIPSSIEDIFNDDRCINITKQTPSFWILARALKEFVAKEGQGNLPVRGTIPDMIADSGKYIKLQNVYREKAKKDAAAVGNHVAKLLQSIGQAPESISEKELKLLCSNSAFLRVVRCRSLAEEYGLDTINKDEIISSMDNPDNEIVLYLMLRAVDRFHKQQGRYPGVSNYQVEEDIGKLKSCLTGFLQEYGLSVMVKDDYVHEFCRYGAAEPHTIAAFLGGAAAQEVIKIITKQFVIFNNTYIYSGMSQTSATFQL
# Rpn11 inh: Rpn11 (PSMD14) deubiquitinase inhibitors, primary screen, biochemical, fluorescence polarization, uHTS | 26S proteasome non-ATPase regulatory subunit 14 (Homo sapiens), O00487 | human 26S proteasome, Ub4-pepOG fluorescence polarization; 20S core pre-blocked with epoxomicin | calls only at 20 µM | 360,000 compounds, 0.59% hits;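 active = inhibition at 20 µM, scaled to each plate's controls, above about 33%, limit read from the data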
# R1A FP artifact: FP signal interference without PKA proteins, confirmation, artefact control for PKA-R1A activator project, biochemical, fluorescence polarization, triplicate. shares compounds with PKA-R1A act. Cy5-IP20 peptide alone, fluorescence polarization artifact counterscreen. activation, % at 11.4 µM. 280 compounds, 7% hits;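 active = mean activation over triplicate runs exceeds the adjusted cutoff derived for the parent primary screen, cut at about 19% in these data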;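 also: no PKA protein present so any polarization rise reflects compound interference; higher means stronger polarization artifact and likely false positive in parent screen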
# PKA-R1A confirm: activators of PKA-R1A holoenzyme, confirmation, biochemical, fluorescence polarization, Cy5-IP20, triplicate | shares compounds with PKA-R1A act | PKA-R1A holoenzyme dissociation | activation, % at 11.4 µM | 280 compounds, 9% hits;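 active = mean activation over replicate wells exceeds the adjusted hit threshold taken from the earlier primary screen, cut at about 20% in these data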
# A number is an active result; - = inactive; . = no result given.
SMILES,PKA-R1A act,PKA-R2B act,Neddylation inh,Rpn11 inh,R1A FP artifact,PKA-R1A confirm
CC(NC(=O)Cc1ccccc1)c1ccccc1 (stereo not drawn),19.1,-,-,-,-,-
Cc1ccc(S(=O)(=O)Nc2cccnc2Oc2ccc(Cl)cc2)cc1,-,-,-,-,.,.
Cn1c(=O)c2c(ncn2Cc2ccccc2)n(C)c1=O,-,-,-,-,.,.
Cc1ccc(C(=O)c2ccccc2C(=O)OCC(=O)N2CCCC2)cc1,20.4,-,-,-,-,-
Cc1cc2ccccn2c1C(=O)c1ccc(Cl)c([N+](=O)[O-])c1,20.3,-,-,-,-,-
CC(=O)N1CCN(C(=O)c2ccc(NS(=O)(=O)c3ccc4[nH]c(=O)[nH]c4c3)cc2)CC1,-,-,-,-,.,.
CCCN(C(=O)c1cn(C)c(=O)c2ccccc12)c1ccccc1C,-,-,-,-,.,.
O=C(/C=C/c1ccccc1)Nn1c(-c2cccs2)nc2ccccc2c1=O,-,-,-,-,.,.
COCCCn1c(SCC(=O)NC2CCCC2)nnc1-c1ccco1,26.2,-,-,-,-,-
CC(=O)c1ccc(N2CCC(C)CC2)c(F)c1,20.4,-,-,-,-,-
CC(=O)Nc1ccc(NS(=O)(=O)c2cn(C)c(=O)n(C)c2=O)cc1,19.8,-,-,-,-,-
Cc1sc(N)nc1-c1ccccc1,21.1,-,-,-,-,-
O=S(=O)(c1ccc(Br)s1)N1CCN(CCc2ccccc2)CC1,19.2,-,-,-,-,-
CCOC(=O)N1CCC(NC(=O)CCC(=O)N2CCOc3ccc(Cl)cc32)CC1,20.7,-,-,-,-,-
CCOc1ccc(N2C(=O)/C(=C\c3ccc(OC)c(O)c3)S(=O)(=O)C2c2cccc([N+](=O)[O-])c2)cc1 (stereo not drawn),-,-,-,-,.,.
Cc1c(C(=O)NC2CCCc3ccccc32)cccc1[N+](=O)[O-] (stereo not drawn),22.9,-,-,-,-,-
COc1ccccc1NC(=O)C(C)OC(=O)C1CCC(C(C)(C)C)CC1 (stereo not drawn),-,-,-,-,.,.
O=C1N(C2CCCC2)C[C@@H]2C[C@@H](c3cccn3-c3ccccn3)N3CCC[C@@]123,20.5,-,-,-,-,-
Cc1ccc(N=Nc2c(=O)[nH]n3c(C)cc(C)nc23)cc1,22.7,-,-,-,-,-
COc1ccccc1NC(=O)N(C)C[C@H]1Oc2ncc(C#CCN(C)C)cc2C(=O)N([C@H](C)CO)C[C@H]1C,20.5,-,-,-,-,-
COCCN(C(=O)CSc1nc2nc(C)cc(C)n2n1)c1c(N)n(Cc2ccccc2)c(=O)[nH]c1=O,20.0,-,-,-,-,-
O=C(CSC(=S)N1CCCCC1)c1ccccc1,20.3,-,-,-,-,-
CC(C)(C)S(=O)(=O)c1cnc(-c2ccccn2)nc1N,19.8,-,-,-,-,-
CCCCOc1ccc(C(=O)Nn2c(-c3cccs3)nc3ccccc3c2=O)cc1,18.6,-,-,-,-,-
Oc1ccc2ccccc2c1/C=N/n1cnnc1,18.6,-,-,-,-,-
SMILES,PKA-R1A act,PKA-R2B act,Neddylation inh,Rpn11 inh,R1A FP artifact,PKA-R1A confirm
CC1CCCN(S(=O)(=O)c2ccc(NC(=O)C3CCN(C(=O)c4ccco4)CC3)cc2)C1 (stereo not drawn),-,-,-,-,.,.
CC(Nc1ccc(Cl)cc1)c1cc(Cl)ccc1O (stereo not drawn),-,-,-,-,.,.
COc1cccc(C(=O)N2CCN(C(=O)C3CCCO3)CC2)c1 (stereo not drawn),19.9,-,-,-,-,-
COc1ccc(CN2C[C@@H](CO)O[C@@H](n3cnc4c(NC5CCC5)ncnc43)C2)cc1,.,.,-,-,.,.
O=C(COC(=O)c1ccccc1SCC(=O)N1CCCC1)NCc1ccccc1,-,-,-,-,.,.
CC(C)(C)NC(=O)COC(=O)c1ccccc1Nc1ccc(SC(F)F)cc1,-,-,-,-,.,.
COCCN(CCOc1cc(C)cc(C)c1)Cc1ccc(Cl)cc1,20.0,-,-,-,-,-
O=C(Nc1ccc2oc(-c3ccncc3)nc2c1)c1ccco1,-,-,.,-,.,.
Cc1cc(C)n2[nH]c(=O)c(N=Nc3ccc(S(N)(=O)=O)cc3)c2n1,-,-,-,-,.,.
Cc1ccc(S(=O)(=O)N(C)C)cc1NC(=O)CCc1ccccc1,-,-,-,-,.,.
O=C1NCCc2c1[nH]c1ccc([N+](=O)[O-])cc21,19.1,-,-,-,-,-
O=C(Cc1c(F)cccc1Cl)N1CCN(S(=O)(=O)c2cccc(F)c2)CC1,-,-,-,-,.,.
CCOC(=O)[C@]12CCCC=C1N(Cc1ccccc1)C(=O)[C@H](CC(=O)NCC1CCCCC1)C2,.,.,-,.,.,.
O=C(NCc1ccccc1Cl)c1ccc(S(=O)(=O)Nc2cccc(C(F)(F)F)c2)cc1,21.6,-,-,-,26.3,21.9
Cc1cccc(C(=O)N[C@H](C(=O)OCC(=O)NC(=O)c2cccn2C)C(C)C)c1,-,-,-,-,.,.
CCOCCC(=O)Nc1ccc2c(c1)c(=O)n(C)n2CC=C(C)C,.,.,.,-,.,.
COC(=O)N/N=C/c1cn(CCOc2ccc(OC)cc2)c2ccccc12,-,-,-,-,.,.
CCOC(=O)c1sc(NC(=O)Nc2ccccc2F)nc1C,-,-,-,-,.,.
CC(C)[C@H](NC(N)=O)C(=O)Nc1cccc(S(=O)(=O)N2CCOCC2)c1,20.0,-,-,-,-,-
Cc1ccc(CC(=O)NCCc2ccc(S(N)(=O)=O)cc2)cc1,18.6,-,-,-,-,-
O=C(COC(=O)CCNS(=O)(=O)c1ccccc1)NNC(=O)c1ccccc1,-,-,-,-,.,.
COc1cccc(CNCc2cc(OC)cc(OC)c2)c1,21.0,-,-,-,-,-
COc1cccc(CNCc2ccccc2OC)c1,-,-,-,-,.,.
COc1ccc2nc(NC(=O)c3ccc(NC(=O)C4CCCO4)cc3)sc2c1 (stereo not drawn),20.4,-,.,-,-,-
COc1ccc2[nH]c3c(c2c1)CCNC3(C)CCc1ccc(Cl)nc1 (stereo not drawn),-,-,-,-,.,.
Cc1ccc(-c2ccc(=O)n(CCC(=O)NCc3ccccn3)n2)cc1,18.6,-,-,-,-,-
COc1ccc(C(C)=NNC(=O)c2cccc(S(=O)(=O)N3CCCC3)c2)cc1,-,-,-,-,.,.
COc1ccc(Cn2ccnc2)cc1Br,20.4,-,-,-,-,-
